Assay [1] in a line: qHTS assay to identify small molecule agonists of the sonic hedgehog signaling (Shh) pathway (AID 1259368; calls by dose curve;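 also: NIH/3T3-derived 3T3Gli1-Luc cells carrying a stable Gli1-driven firefly luciferase reporter; series mostly up to about 92 µM; nearly all actives have a fitted effect of over 15% in size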). A digest of the protocol:
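A Gli1 transcriptional response element controlled firefly luciferase in 3T3Gli1-Luc cells. Compounds and a positive control were added 4 hr after plating, and cells were incubated a further 24 hr at 37 C before luminescence detection.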
(In qHTS, concentration-response curves come from the screen itself.)

Assay [2] is described as follows: qHTS assay to identify small molecule antagonists of the sonic hedgehog signaling (Shh) pathway (AID 1259369; calls by dose curve; also: nearly all actives have a fitted effect of over 45% in size). The method, boiled down:
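For antagonist detection, the reporter line received test compounds together with conditioned medium, incubated 24hr at 37 C, 5% CO2, then luminescence was recorded following 30min room-temperature luciferase reagent incubation.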

The target in assay [3] is Estrogen receptor beta (Homo sapiens) (UniProt Q92731). Kind of assay: qHTS assay to identify small molecule agonists of the estrogen receptor beta (ER-beta) signaling pathway (AID 1259377; active = well fitted activation curve with a large enough effect in the signal ratio in the repeat runs, not every such curve was filed as active; the % refers to the signal ratio). A digest of the protocol: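 Read-out: beta-lactamase FRET fluorescence. Cell line: ER-beta-UAS-bla HEK293T in 2% charcoal-stripped FBS. Exposure: 16 hr at 37C. Substrate step: 2 h at room temperature.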
Sequence of Estrogen receptor beta (Homo sapiens) (Q92731 whole entry, looked up): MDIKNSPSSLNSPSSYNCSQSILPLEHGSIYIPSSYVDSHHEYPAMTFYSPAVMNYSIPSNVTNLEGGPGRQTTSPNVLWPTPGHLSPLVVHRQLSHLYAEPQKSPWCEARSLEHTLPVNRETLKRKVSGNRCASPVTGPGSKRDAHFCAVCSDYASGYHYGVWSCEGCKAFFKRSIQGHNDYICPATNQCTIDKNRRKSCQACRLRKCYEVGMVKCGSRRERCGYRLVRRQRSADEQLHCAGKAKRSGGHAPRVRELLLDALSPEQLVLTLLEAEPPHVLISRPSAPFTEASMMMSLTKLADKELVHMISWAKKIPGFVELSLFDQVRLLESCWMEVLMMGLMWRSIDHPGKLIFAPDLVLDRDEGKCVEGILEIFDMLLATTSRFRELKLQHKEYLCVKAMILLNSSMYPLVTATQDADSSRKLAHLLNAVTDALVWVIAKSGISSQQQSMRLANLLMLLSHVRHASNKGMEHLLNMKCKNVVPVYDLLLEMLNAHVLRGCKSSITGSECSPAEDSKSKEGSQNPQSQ

For assay [4] the target is unchanged. In words: qHTS assay to identify small molecule antagonists of the estrogen receptor beta (ER-beta) signaling pathway (AID 1259378; active = well fitted inhibition curve with a large enough effect in the signal ratio in the repeat runs, not every such curve was filed as active; the % refers to the signal ratio; also: potency is read from the fitted curve at half-maximal effect). The method, boiled down:
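ER-beta-UAS-bla HEK293T cells in 2% charcoal-stripped FBS medium treated with compound plus 1nM final 17-beta-estradiol for 16 hr at 37C. Beta-lactamase reporter read by FRET substrate fluorescence after 2 hours at room temperature.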

A short description of assay [5]: qHTS assay to identify small molecule agonists of the estrogen receptor beta (ER-beta) signaling pathway - cell viability counter screen (AID 1259380). Also: nearly all actives have a fitted effect of over 30% in size. A digest of the protocol: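 CellTiter-Glo read, 30 min RT, same wells as bla assay; cells ER-beta-UAS-bla HEK293T; 16 hr compound, 37C; medium 2% charcoal-stripped FBS.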
In assay [6] the target is Androgen receptor (Homo sapiens) (UniProt P10275). Kind of assay: qHTS assay to identify small molecule agonists of the androgen receptor (AR) signaling pathway in the presence of an antagonist (AID 1259381; calls by dose curve; also: nearly all actives have a fitted effect of over 15% in size). The method, boiled down:
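Test compounds at 15 concentrations were incubated for 16hr with MDA-kb2 reporter cells in presence of 3.0uM nilutamide (final). Signal: ONE-Glo luciferase luminescence.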

Assay [7] in a line: qHTS assay to identify small molecule antagonists of the estrogen receptor beta (ER-beta) signaling pathway - cell viability counter screen (AID 1259382). Also: series mostly up to about 92 µM; nearly all actives have a fitted effect of over 55% in size. The method, boiled down:
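In this multiplexed counter screen, cells were seeded at 2,000 per well in medium with 2% charcoal-stripped FBS and incubated 6 hr before compound and 1nM final E2 were added. Sixteen hours later, ATP-based luminescence reported viability.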

Assay [8] has as its target Estrogen receptor (Homo sapiens) (UniProt P03372). Kind of assay: qHTS assay to identify small molecule agonists of the estrogen receptor alpha (ER-alpha) signaling pathway in the presence of an antagonist (AID 1259383; calls by dose curve; also: top concentration of the series differs between compounds; nearly all actives have a fitted effect of over 15% in size). The method, boiled down:
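Stably transfected VM7Luc4E2 reporter cells, kept 5 days in charcoal-stripped serum, received ICI-182,780 at 10.0nM final before compound addition. Following 22hr incubation at 37C and 5% CO2, luciferase signal was read by luminescence.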

In assay [9] the target is Thyrotropin receptor (Homo sapiens) (UniProt P16473). Kind of assay: qHTS assay to identify small molecule antagonists of the thyroid stimulating hormone receptor (TSHR) signaling pathway (AID 1259385; calls by dose curve; also: nearly all actives have a fitted effect of over 20% in size). A digest of the protocol:
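TSHR-HEK293 cells (800/well) plated 18 h, then compounds with Ro20-1724 and TSH at 1.5 ng/mL final, 30 min at room temperature. cAMP quantified by HTRF (cAMP-d2/anti-cAMP-cryptate, 1 h); 15 concentrations in triplicate.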

Assay [10] is described as follows: qHTS assay to identify small molecule agonists of the estrogen receptor alpha (ER-alpha) signaling pathway in the presence of an antagonist - cell viability counter screen (AID 1259386).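 Also: series mostly up to about 92 µM; cells exposed to compounds for 22 h at 37 °C before the viability read; nearly all actives have a fitted effect of over 30% in size.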 The method, boiled down:
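Viability counter screen using VM7Luc4E2 (full-length ER-alpha, four ERE-luciferase). The cells were treated with compounds alongside ICI-182,780 10.0nM for 22hr, and live-cell protease fluorescence was quantified with CellTiter-Fluor.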

Assay [11] addresses Progesterone receptor (Homo sapiens) (UniProt P06401). In words: qHTS assay to identify small molecule agonists of the progesterone receptor (PR) signaling pathway (AID 1346784; calls by dose curve; also: nearly all actives have a fitted effect of over 30% in size). A digest of the protocol:
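Compounds were tested for PR agonism in HEK 293T cells bearing a beta-lactamase gene under UAS control. Treatment lasted 16 hr at 37C; signal came from fluorescence of a FRET substrate.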

The target is the same in assay [12]. In words: qHTS assay to identify small molecule antagonists of the progesterone receptor (PR) signaling pathway (AID 1346795; active = well fitted inhibition curve with a large enough effect in the signal ratio in the repeat runs, not every such curve was filed as active; the % refers to the signal ratio). A digest of the protocol:
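In HEK293T cells bearing the PR-UAS-bla reporter, compound effects on promegestone-driven (1 nM) beta-lactamase expression are assessed after 16 hr using a fluorescent FRET substrate incubated 2 hr at room temperature.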

A short description of assay [13]: qHTS assay to identify small molecule antagonists of the progesterone receptor (PR) signaling pathway - cell viability counter screen (AID 1346798). Also: series mostly up to about 92 µM; nearly all actives have a fitted effect of over 50% in size. The method, boiled down: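 Following a 4 hr attachment, PR-UAS-bla HEK293T cells in charcoal-stripped FBS medium were exposed to compounds with R5020 for 16 hr; CellTiter-Glo was added and luminescence read after 30 min at room temperature.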

A short description of assay [14]: qHTS assay to identify small molecule agonists of the progesterone receptor (PR) signaling pathway - cell viability counter screen (AID 1346799; calls by dose curve; also: nearly all actives have a fitted effect of over 45% in size). A digest of the protocol:
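Here, 3,000 PR-UAS-bla HEK293T cells per well were treated with compounds for 16 hr after a 6 hr preincubation at 37C and 5% CO2; cell viability is the CellTiter-Glo luminescence signal.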

Assay [15] is described as follows: qHTS assay to identify small molecule antagonists of the TGF-beta/Smad signaling pathway - cell viability counter screen (AID 1346824). Also: nearly all actives have a fitted effect of over 50% in size. The method, boiled down:
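SBE-bla HEK 293T cells, incubated overnight, then compound plus 0.25 ng/mL TGF-beta1 (stock added) for 5 hr at 37 C. Viability was read in the same wells by CellTiter-Glo luminescence after 30 min at room temperature.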

Assay [16] in a line: qHTS assay to identify small molecule agonists of the TGF-beta/Smad signaling pathway - cell viability counter screen (AID 1346829). Also: top concentration of the series differs between compounds; nearly all actives have a fitted effect of over 45% in size. A digest of the protocol:
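Here the cytotoxicity of library compounds is measured in SBE-bla HEK 293T cells treated for 5 hr, using CellTiter-Glo added to wells already read for the beta-lactamase reporter.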

Assay [17] can be described thus: qHTS assay to identify small molecule agonists of the TGF-beta/Smad signaling pathway (AID 1346859; active = well fitted activation curve with a large enough effect in the signal ratio in the repeat runs, not every such curve was filed as active; the % refers to the signal ratio; also: series mostly up to about 77 µM). A digest of the protocol: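 Each well held 4,000 SBE-bla HEK 293T cells incubated overnight before compound addition; 5 hr later the cleavable FRET substrate went on for 2 hr at room temperature, and fluorescence was read at two emissions.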
The target of assay [18] is Thyrotropin-releasing hormone receptor (Homo sapiens) (UniProt P34981). In words: qHTS assay to identify small molecule antagonists of the thyrotropin-releasing hormone receptor (TRHR) signaling pathway (AID 1346877; active = well fitted inhibition curve with a large enough effect in the repeat runs, not every such curve was filed as active; also: series mostly up to about 51 µM). A digest of the protocol: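 Following an 18 h incubation at 37 °C and a 2 h calcium dye load, TRHR-HEK293 cells were exposed to compound (5 min, room temperature) and challenged with TRH, 1 nM final.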
Sequence of Thyrotropin-releasing hormone receptor (Homo sapiens) (P34981 whole entry, looked up): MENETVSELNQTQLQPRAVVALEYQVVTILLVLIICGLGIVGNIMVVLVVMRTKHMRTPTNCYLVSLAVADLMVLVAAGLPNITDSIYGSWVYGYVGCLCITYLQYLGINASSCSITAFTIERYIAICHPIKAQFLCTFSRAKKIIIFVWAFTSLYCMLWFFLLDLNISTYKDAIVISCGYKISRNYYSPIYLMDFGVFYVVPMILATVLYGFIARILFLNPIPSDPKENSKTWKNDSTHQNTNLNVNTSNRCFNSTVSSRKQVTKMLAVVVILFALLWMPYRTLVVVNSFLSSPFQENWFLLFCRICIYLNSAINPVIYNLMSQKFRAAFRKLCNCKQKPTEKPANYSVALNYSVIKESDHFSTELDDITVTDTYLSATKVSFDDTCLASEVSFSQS

A short description of assay [19]: qHTS assay to identify small molecule agonists of the androgen receptor (AR) signaling pathway in the presence of an antagonist - cell viability counter screen (AID 1259379).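 Also: MDA-kb2 human breast cancer cells carrying an MMTV luciferase reporter; series mostly up to about 92 µM; nearly all actives have a fitted effect of over 25% in size.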 A digest of the protocol:
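Seed MDA-kb2 at 3,000 cells/well; incubate 5 hr, 37C, 0% CO2. Add nilutamide to 3.0uM final, then pin compounds at 15 concentrations. Incubate 16 hr. Add CellTiter-Fluor at 15 hr, read fluorescence after 1 hr.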

Assay [20] in a line: qHTS assay to identify small molecule agonists or antagonists of the thyroid stimulating hormone receptor (TSHR) signaling pathway - wild type cell line counter screen (AID 1259384; calls by dose curve). A digest of the protocol:
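Wild-type Hek293 cells, 800/well, 18 h at 37C, then compound with Ro20-1724 for 30 min RT. cAMP by HTRF (cAMP-d2/anti-cAMP cryptate), 1 h RT, fluorescence read. 15 concentrations, triplicates.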

Records with an inconclusive call do not appear. Where a structure was tested more than once in an assay, its records may differ in their call. Calls of active or inactive are those of the source. Unless noted, calls follow the shape of the dose curve; as a rule, active = well fitted curve in the direction sought with a large enough effect in the repeat runs; inconclusive = weak or mixed curves; inactive = no such curve, though single readings can be large; an effect the other way counts as inactive or inconclusive.

Sequence of Androgen receptor (Homo sapiens) (P10275 whole entry, looked up): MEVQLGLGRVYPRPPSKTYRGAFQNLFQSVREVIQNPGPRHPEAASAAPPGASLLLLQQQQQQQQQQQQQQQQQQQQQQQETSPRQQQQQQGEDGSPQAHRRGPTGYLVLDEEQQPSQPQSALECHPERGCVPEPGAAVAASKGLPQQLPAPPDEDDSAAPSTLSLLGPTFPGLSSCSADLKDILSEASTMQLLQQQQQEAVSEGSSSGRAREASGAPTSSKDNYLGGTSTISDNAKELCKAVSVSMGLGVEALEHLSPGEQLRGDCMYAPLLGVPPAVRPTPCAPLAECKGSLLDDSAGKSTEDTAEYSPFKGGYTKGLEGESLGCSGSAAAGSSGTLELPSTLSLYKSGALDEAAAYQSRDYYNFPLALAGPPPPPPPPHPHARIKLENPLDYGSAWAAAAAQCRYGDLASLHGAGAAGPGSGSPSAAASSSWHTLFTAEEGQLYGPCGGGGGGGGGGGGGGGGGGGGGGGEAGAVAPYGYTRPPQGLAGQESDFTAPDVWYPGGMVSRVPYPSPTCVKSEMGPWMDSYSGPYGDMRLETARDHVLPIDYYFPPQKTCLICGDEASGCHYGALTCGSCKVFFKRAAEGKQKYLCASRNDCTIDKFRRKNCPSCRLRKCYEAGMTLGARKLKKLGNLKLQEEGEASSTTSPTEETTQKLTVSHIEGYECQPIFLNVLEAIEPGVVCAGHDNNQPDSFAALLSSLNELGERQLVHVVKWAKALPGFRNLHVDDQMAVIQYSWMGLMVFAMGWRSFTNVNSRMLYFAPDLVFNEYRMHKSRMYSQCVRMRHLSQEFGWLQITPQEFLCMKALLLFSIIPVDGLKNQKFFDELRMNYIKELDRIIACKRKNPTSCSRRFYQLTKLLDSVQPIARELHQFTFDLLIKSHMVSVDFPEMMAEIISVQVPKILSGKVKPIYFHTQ
Sequence of Progesterone receptor (Homo sapiens) (P06401 whole entry, looked up): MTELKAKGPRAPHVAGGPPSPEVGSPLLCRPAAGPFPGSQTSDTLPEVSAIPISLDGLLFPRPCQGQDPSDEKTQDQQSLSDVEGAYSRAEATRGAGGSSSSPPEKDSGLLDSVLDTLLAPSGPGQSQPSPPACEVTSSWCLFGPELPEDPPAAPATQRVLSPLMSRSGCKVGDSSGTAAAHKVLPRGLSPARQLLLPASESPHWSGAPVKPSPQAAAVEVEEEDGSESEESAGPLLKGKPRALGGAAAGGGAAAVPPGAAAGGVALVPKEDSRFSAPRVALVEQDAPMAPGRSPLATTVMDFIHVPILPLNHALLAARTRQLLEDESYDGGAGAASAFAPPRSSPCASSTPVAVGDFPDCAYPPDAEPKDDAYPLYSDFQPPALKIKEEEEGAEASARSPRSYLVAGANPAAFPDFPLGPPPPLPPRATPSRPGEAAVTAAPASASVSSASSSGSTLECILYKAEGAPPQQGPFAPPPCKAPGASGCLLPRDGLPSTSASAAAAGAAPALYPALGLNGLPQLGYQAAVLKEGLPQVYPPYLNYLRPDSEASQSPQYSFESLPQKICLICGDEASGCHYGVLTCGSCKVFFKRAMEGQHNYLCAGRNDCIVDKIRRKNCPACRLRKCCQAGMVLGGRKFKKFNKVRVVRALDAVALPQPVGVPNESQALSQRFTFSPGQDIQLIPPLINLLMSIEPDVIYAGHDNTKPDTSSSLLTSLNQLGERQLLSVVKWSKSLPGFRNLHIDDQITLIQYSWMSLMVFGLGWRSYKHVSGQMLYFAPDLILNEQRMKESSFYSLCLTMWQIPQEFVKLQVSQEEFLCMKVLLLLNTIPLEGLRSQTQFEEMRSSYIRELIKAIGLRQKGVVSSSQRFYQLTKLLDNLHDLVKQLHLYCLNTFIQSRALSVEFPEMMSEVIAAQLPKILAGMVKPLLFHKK
Sequence of Estrogen receptor (Homo sapiens) (P03372 whole entry, looked up): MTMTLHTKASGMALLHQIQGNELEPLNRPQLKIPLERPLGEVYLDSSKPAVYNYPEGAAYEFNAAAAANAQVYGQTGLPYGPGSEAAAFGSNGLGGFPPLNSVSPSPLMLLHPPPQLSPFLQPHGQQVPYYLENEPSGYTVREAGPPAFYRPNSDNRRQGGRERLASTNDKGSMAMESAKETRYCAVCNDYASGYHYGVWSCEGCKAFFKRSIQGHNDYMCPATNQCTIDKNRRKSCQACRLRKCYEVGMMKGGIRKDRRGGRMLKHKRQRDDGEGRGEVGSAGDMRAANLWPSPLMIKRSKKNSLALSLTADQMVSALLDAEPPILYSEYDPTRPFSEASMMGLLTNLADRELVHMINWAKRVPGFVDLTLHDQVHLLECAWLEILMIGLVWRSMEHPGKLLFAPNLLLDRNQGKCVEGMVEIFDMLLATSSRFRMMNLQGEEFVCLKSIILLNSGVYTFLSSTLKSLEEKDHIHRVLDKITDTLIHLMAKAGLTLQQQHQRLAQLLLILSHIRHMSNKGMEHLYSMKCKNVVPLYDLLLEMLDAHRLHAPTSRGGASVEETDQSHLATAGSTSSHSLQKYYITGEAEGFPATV
Sequence of Thyrotropin receptor (Homo sapiens) (P16473 whole entry, looked up): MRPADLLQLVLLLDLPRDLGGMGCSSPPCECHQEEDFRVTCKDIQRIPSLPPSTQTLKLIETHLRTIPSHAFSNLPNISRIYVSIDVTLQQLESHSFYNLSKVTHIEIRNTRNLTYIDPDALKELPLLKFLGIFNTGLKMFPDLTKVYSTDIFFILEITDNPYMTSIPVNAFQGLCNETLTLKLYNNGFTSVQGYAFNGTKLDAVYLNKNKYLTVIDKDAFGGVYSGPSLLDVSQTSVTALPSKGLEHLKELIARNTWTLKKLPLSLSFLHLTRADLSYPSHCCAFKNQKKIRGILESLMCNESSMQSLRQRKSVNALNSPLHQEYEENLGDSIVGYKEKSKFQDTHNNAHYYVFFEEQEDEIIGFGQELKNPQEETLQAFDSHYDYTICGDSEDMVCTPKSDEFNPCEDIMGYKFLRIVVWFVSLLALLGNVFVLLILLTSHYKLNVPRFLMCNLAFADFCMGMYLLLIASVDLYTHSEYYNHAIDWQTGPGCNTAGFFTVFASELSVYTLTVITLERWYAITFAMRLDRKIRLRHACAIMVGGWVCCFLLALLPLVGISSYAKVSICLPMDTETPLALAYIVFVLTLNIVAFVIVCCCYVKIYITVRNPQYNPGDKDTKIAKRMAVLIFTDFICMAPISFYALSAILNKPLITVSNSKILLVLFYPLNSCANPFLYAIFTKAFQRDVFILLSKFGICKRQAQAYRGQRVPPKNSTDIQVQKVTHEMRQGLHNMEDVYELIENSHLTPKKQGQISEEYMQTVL

Take `OCc1ccccc1`: the call in assay [1], in [7], in assay [9], in assay [13], in [14] and in assay [15] was inactive. For the same molecule, the call in [16], in [17] and in assay [18] was inactive. For the same molecule, the Potency entry in [2], in assay [3], in assay [4], in assay [5], in assay [6] and in [8] was “inactive” in each case. Besides, the Potency result in [10], in assay [11] and in assay [12] was “inactive” each time.
In the case of `CNC(=S)N(C)C`, the result in assay [1], in assay [7], in assay [13], in assay [14], in [15] and in [16] was inactive. Moreover, in assay [17], the result was inactive. Also, the Potency entry in assay [2], in assay [3], in assay [4], in assay [5], in [8] and in assay [10] was “inactive” in each case. Moreover, the Potency entry in assay [11] and in assay [12] was “inactive” in each case.
With `CCOC(=O)n1ccn(C)c1=S`, the call in assay [1], in [7], in assay [20], in [9], in assay [13] and in assay [14] was inactive. For the same molecule, the result in assay [15], in [16] and in assay [17] was inactive. The Potency result in assay [2], in assay [3], in assay [4], in [19], in assay [5] and in assay [8] was “inactive” throughout. Further, the Potency result in assay [10], in [11] and in assay [12] was “inactive” each time.
For `N[C@H](Cc1c[nH]c2ccccc12)C(=O)O`, the result in assay [1], in assay [7], in assay [20], in assay [9], in assay [13] and in assay [14] was inactive. The molecule was classed as inactive in assay [15], in assay [16] and in assay [17]. The Potency entry in [2], in [3], in [4], in assay [19], in assay [5] and in assay [10] was “inactive” in each case. The Potency result in assay [11] and in [12] was “inactive” throughout.
For the molecule `CC1(C)OC[C@@H]2O[C@@]3(C(=O)O)OC(C)(C)O[C@H]3[C@@H]2O1`, the outcome in assay [1], in assay [7], in assay [20], in [9], in assay [13] and in [14] was inactive. Moreover, the molecule was classed as inactive in [15], in assay [16] and in assay [17]. The Potency result in [2], in assay [3], in [4], in [5], in [10] and in assay [11] was “inactive” each time. The Potency entry in [12] was “inactive”.
`O=c1[nH]cnc2[nH]ncc12`: the molecule was called inactive in assay [1], in assay [7], in assay [13], in assay [14], in [15] and in assay [16]. Also, the molecule was called inactive in assay [17]. The Potency result in assay [2], in [3], in assay [19], in assay [5], in [8] and in [10] was “inactive” in each case. Further, the Potency result in assay [11] and in [12] was “inactive” throughout. In addition, the Potency in assay [4] was 22.2 µM (active) and inactive.
Consider `Cc1ccc([N+](=O)[O-])cc1S(=O)(=O)O`, for which the molecule was classed as inactive in [1], in assay [7], in [20], in assay [9], in assay [13] and in [14]. Also, the molecule was classed as inactive in [15], in assay [16] and in assay [17]. For the same molecule, the Potency entry in assay [2], in assay [3], in assay [4], in assay [19], in assay [5] and in assay [6] was “inactive” each time. For the same molecule, the Potency entry in assay [8], in assay [10], in assay [11] and in assay [12] was “inactive” throughout.
Take `Clc1ccccn1`: the molecule was classed as inactive in assay [1], in assay [7], in assay [20], in assay [9], in assay [13] and in [14]. For the same molecule, the molecule was called inactive in assay [15], in assay [16] and in assay [17]. The Potency entry in assay [2], in assay [3], in [4], in assay [19], in assay [5] and in [10] was “inactive” each time. Further, the Potency result in assay [11] and in assay [12] was “inactive” throughout.
`C=CCc1ccc(OC)c(OC)c1`: the molecule was classed as inactive in [1], in [7], in assay [9], in assay [13], in [14] and in assay [15]. In addition, the molecule was called inactive in assay [16] and in assay [17]. Besides, the Potency result in [2], in [3], in [4], in assay [19], in [5] and in [10] was “inactive” throughout.

(Values after PubChem BioAssay (Tox21).)
